Experimental data as given in the OligoGym collection.

How the values were obtained:
Assay in all cases: pooled miR-30 sensor sort-seq; sequence = guide strand
Settings in all cases: shRNA
[1] = molecular target: SDHAF1
[2] = molecular target: SDR9C7
[3] = molecular target: SCN4A
[4] = molecular target: SEC11C
[5] = molecular target: SEZ6L
[6] = molecular target: SH3YL1
[7] = molecular target: SIAE
[8] = molecular target: SIK3
[9] = molecular target: SIRPD
[10] = molecular target: SIPA1L2
[11] = molecular target: SLC12A6
[12] = molecular target: SLC13A5
[13] = molecular target: SLC10A7
[14] = molecular target: SLC12A1
Also: reference of the scale not given here.

TACAGGCTCAGAACCTGCCTCT
sensor-assay potency score (higher = more potent) [1]: -0.402

TTCGCTCTTGGTGACATCCAGT
sensor-assay potency score (higher = more potent) [2]: -0.405

ATGCGCAGCACGTCGGACCGCG
sensor-assay potency score (higher = more potent) [1]: -1.11

TACTCCACATTCTTGGACCAGG
sensor-assay potency score (higher = more potent) [3]: -1.18

TTGTTCGCCCACTTTGTCCCTC
sensor-assay potency score (higher = more potent) [2]: -0.717

TTTGAACTTCTCAAGCATCTGC
sensor-assay potency score (higher = more potent) [3]: 1.21

TTGCCGAGAATGGCTGTCCGAT
sensor-assay potency score (higher = more potent) [2]: -0.982

TTTGATTACTCTGTGAACTATT
sensor-assay potency score (higher = more potent) [4]: -0.483

TGCGCAGCACGTCGGACCGCGG
sensor-assay potency score (higher = more potent) [1]: -1.5

TAGTCCTGTGTCATGAGGCGGA
sensor-assay potency score (higher = more potent) [3]: -0.484

TTACTCTGTGAACTATTGGAAT
sensor-assay potency score (higher = more potent) [4]: -1.07

TACTCGATGCGCAGCACGTCGG
sensor-assay potency score (higher = more potent) [1]: -1.32

TGTCGCCGTCGTCAGGCTGGGA
sensor-assay potency score (higher = more potent) [1]: -1.53

ATGCTGTTGATGACATCTCTGA
sensor-assay potency score (higher = more potent) [2]: -0.812

TTGATGCAGTAGTAGAACTTGC
sensor-assay potency score (higher = more potent) [3]: -0.382

ATGCTGCCGGAACTCTGCCCGC
sensor-assay potency score (higher = more potent) [1]: -1.77

TTGAGCACGATGCAGATGGTGA
sensor-assay potency score (higher = more potent) [3]: -0.925

TCGTGGGGGTTCCTTGGACTGT
sensor-assay potency score (higher = more potent) [1]: -2.02

TTATGTTTTTTAACTTGTCAGT
sensor-assay potency score (higher = more potent) [2]: -0.963

TTGGAATGTCTCGTCCTTCAAC
sensor-assay potency score (higher = more potent) [4]: -1.07

TAATTTTCTCACAAAATGGGGG
sensor-assay potency score (higher = more potent) [5]: -0.33

TGGATATCTAAGAAGATCCGTT
sensor-assay potency score (higher = more potent) [5]: -0.621

TTGCATTGATTCGTTGTCCTTC
sensor-assay potency score (higher = more potent) [6]: 0.55

TAGACAACTCCCTTGTAGCATT
sensor-assay potency score (higher = more potent) [7]: -0.9

TCTAACACCAACATATGGCGGA
sensor-assay potency score (higher = more potent) [8]: 0.184

TTGCACATGGAACACATGTGTG
sensor-assay potency score (higher = more potent) [9]: -0.922

TTAGTTGTTGGCATTCAGCTAT
sensor-assay potency score (higher = more potent) [8]: -0.107

TACTCCTTGATAGCTCTTCCTT
sensor-assay potency score (higher = more potent) [9]: -0.857

TAGCGCTTCACTTTCTCCCTGT
sensor-assay potency score (higher = more potent) [10]: 0.691

TAGCTGAGCAGAATGTCTGTAA
sensor-assay potency score (higher = more potent) [8]: -0.0523

TTGTCTTGTTTTTCCTTCCGAA
sensor-assay potency score (higher = more potent) [10]: -0.306

TAGCTTGTGCTTCTCTTCTTGT
sensor-assay potency score (higher = more potent) [10]: -0.716

TTATCTATGATCTTGATAGCAA
sensor-assay potency score (higher = more potent) [8]: -0.377

TTGATGTATGAAGCAAAGCGAA
sensor-assay potency score (higher = more potent) [7]: -1.38

TTAATTTCCGGTTTGGCCCTGT
sensor-assay potency score (higher = more potent) [9]: 0.897

TATGATCTTGATAGCAACCTTG
sensor-assay potency score (higher = more potent) [8]: -0.675

TTTCACACTGGTCACTTTCTTC
sensor-assay potency score (higher = more potent) [7]: -0.603

TCTGTTTGAACTTCCGACGTGC
sensor-assay potency score (higher = more potent) [8]: 0.851

TTATTTTCTCCAAAGTCTGTTG
sensor-assay potency score (higher = more potent) [7]: -0.694

TAATCTAATCCTGAGATGCGGA
sensor-assay potency score (higher = more potent) [10]: -0.642

TACAACATTCTTGGAATCCTTT
sensor-assay potency score (higher = more potent) [10]: -0.254

TACATAAGCATCGTCGCTGTTC
sensor-assay potency score (higher = more potent) [8]: -0.402

TTTAACTCGAACAACAGTTTGC
sensor-assay potency score (higher = more potent) [7]: -0.109

TTCAGCACAGTTGTCTACCGAG
sensor-assay potency score (higher = more potent) [10]: -0.567

TAAATCACGATGAACAATGTTC
sensor-assay potency score (higher = more potent) [8]: -0.457

TACTTTTTGAACAGTGAGCTGA
sensor-assay potency score (higher = more potent) [10]: 0.29

TACTTGAACTCTTACTGTCTTG
sensor-assay potency score (higher = more potent) [8]: -0.689

TTGGATTCTGCTCAGTAACAAA
sensor-assay potency score (higher = more potent) [9]: -1.61

TTGTCGAAGAATTAATTCCAGC
sensor-assay potency score (higher = more potent) [10]: -1.01

TACAGTCTGTGACATCTCCGTT
sensor-assay potency score (higher = more potent) [9]: -0.562

TATCTGTAACACAGTCATCTGC
sensor-assay potency score (higher = more potent) [7]: -0.344

TAACACAGTCATCTGCATGTTA
sensor-assay potency score (higher = more potent) [7]: -0.177

TAACAGTTCGAAGCTTTCGGAA
sensor-assay potency score (higher = more potent) [10]: -0.928

TTGTTCATCAAGCTTGAGCAGC
sensor-assay potency score (higher = more potent) [10]: -0.923

TTGTAGATTAATTTCCGGTTTG
sensor-assay potency score (higher = more potent) [9]: -0.577

TTCATAATTTGAACTTCCCGGA
sensor-assay potency score (higher = more potent) [8]: -0.153

TACAGAGCCAGACATCTCCAAA
sensor-assay potency score (higher = more potent) [7]: -1.12

TTGAACTTTGAAGAGGCTCTGC
sensor-assay potency score (higher = more potent) [10]: 0.37

TTTGTTATTTACTTGTACGTTC
sensor-assay potency score (higher = more potent) [9]: 0.326

TTGAACTCTTACTGTCTTGGAA
sensor-assay potency score (higher = more potent) [8]: -0.119

TTAATGACTGCAGTGTCTGTTC
sensor-assay potency score (higher = more potent) [8]: -0.0807

TTGAGGTCCAATTTGTCTGTAG
sensor-assay potency score (higher = more potent) [7]: 0.183

TTATACATCTCTTCCTCTGTGC
sensor-assay potency score (higher = more potent) [10]: 0.628

TATTGAGATAAGCATTTCGAGC
sensor-assay potency score (higher = more potent) [11]: -1.39

TTGTCTCTCATGTCTGTCTCTT
sensor-assay potency score (higher = more potent) [12]: -0.189

TTACTTACCAAAAAACTTCCAA
sensor-assay potency score (higher = more potent) [13]: 0.24

TTATGTTCATTATGACTCCTGT
sensor-assay potency score (higher = more potent) [12]: 0.0164

TACATCATTATAAACTCTGTAA
sensor-assay potency score (higher = more potent) [13]: -0.408

TATGACACTAACTTGAAAGCGA
sensor-assay potency score (higher = more potent) [14]: 0.571

TACACAACCTCTTCCGCTCTTG
sensor-assay potency score (higher = more potent) [12]: -0.374

TTTTAGTGTGTGGAGGTCCTTC
sensor-assay potency score (higher = more potent) [11]: -0.634

TTGCTCGTGAATCTCAAGCAGG
sensor-assay potency score (higher = more potent) [14]: -0.686

TTCTGCCTTGATACCATCCAAG
sensor-assay potency score (higher = more potent) [13]: -1.16

TTCCAATGCTAGTCTCTCCTGT
sensor-assay potency score (higher = more potent) [14]: 0.793

TTTGTGAGGATTTCCAACCAAG
sensor-assay potency score (higher = more potent) [14]: -0.956

TTGACAGCCAAAAACACACAGA
sensor-assay potency score (higher = more potent) [12]: -0.786

TTGAATATTTTGTAGACTCAAC
sensor-assay potency score (higher = more potent) [14]: -1.22

TTCTTTAGTAAGATGAAGCTGT
sensor-assay potency score (higher = more potent) [11]: 0.156

TGTACTTGTAGATCATACCAGC
sensor-assay potency score (higher = more potent) [11]: -0.605

TTTCTTATATCCAATCACCAGA
sensor-assay potency score (higher = more potent) [14]: -0.816

TATCAAAATATTCATCTCCTTC
sensor-assay potency score (higher = more potent) [11]: -0.342

TTTTTGAAGAAGTAGAGGCTGC
sensor-assay potency score (higher = more potent) [11]: 0.521

ATCATGAGGAGTACACTGCTGC
sensor-assay potency score (higher = more potent) [13]: -0.556

TTGTGTGAGAATCATAAGCGTG
sensor-assay potency score (higher = more potent) [14]: -0.782
